Source: PubChem BioAssay
Shiga toxin inh: inhibitors of Shiga toxin in Vero cells. Vero cells, Shiga toxin protein synthesis inhibition reporter. actives 9.2% (n = 290,000). inhibition, % at 38.7 µM; in the data active = inhibition mostly above about 28%, no sharp cut-off; inactive = mostly below about 43%; note: 0% is about no effect
NS1 inh: blocks influenza NS1 protein function. Potency, µM (titrated, usually from 46.1 µM), inactives show at the highest dose activity, positive = more growth. actives 0.4% (n = 270,000). AID 2326; calls by dose curve; note: potency is the fitted concentration of half-maximal effect; actives are rising curves; nearly all actives have a fitted effect of over 50% in size
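Recovery from NS1-induced slow growth read by OD600 in budding yeast switched to galactose assay medium (pH 6.0, -URA) at 1:100 dilution. Compound 23 nl per well; the matching strain lacking NS1 serves as control.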
Cycloheximide cs: counter-screen hit for Shiga toxin inhibitors, cycloheximide; cell reporter, cycloheximide protein synthesis inhibition counterscreen; max response, %; actives 12% (n = 300,000); in the data active = max response mostly above about 13%, no sharp cut-off; inactive = mostly below about 14%; note: read at 38.3 µM for the half of the compounds with a filed dose; 0% is about no effect
Pf growth 48h: P. falciparum growth inhibition at 48 hours (one generation). P. falciparum luciferase growth in erythrocytes, 48 h. Potency, µM (top dose mostly 28.7 µM), without a hit: at the highest dose activity change, negative = inhibition, actives largely listed as inhibitors. actives 5.9% (n = 310,000). AID 504832; note: potency is the fitted concentration of half-maximal effect; % is set by controls: 0 for no effect and ±100 for the full control effect
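Firefly luciferase activity from engineered P. falciparum reports growth; inhibitors lower the luminescent signal. Cultures contained 2% hematocrit erythrocytes at 0.1% final parasitemia.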
Pf growth 96h: P. falciparum growth inhibition at 96 hours | AID 504834 | Potency, µM (titrated, usually from 28.7 µM), for the others: at the highest dose activity change, negative = inhibition, usual class: inhibitors | actives 6.9% (n = 320,000) | P. falciparum luciferase reporter growth, 96 h; note: potency is the fitted concentration of half-maximal effect; % is set by controls: 0 for no effect and ±100 for the full control effect
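Luminescence readout: decreased luciferase signal marks inhibited growth of reporter-expressing P. falciparum in infected red cells (2% hematocrit, 0.05% parasitemia final), exposed to compound two generations (96 h, 37 C, 5% CO2).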
* marks the source's active call; other numbers are inactive results; ? = inconclusive; / = no result shown; [ ] = remark or other dose. Sampled rows, rich in hits. Any-hit rate of the full collection: about 21%. Unless noted, calls come from the whole dose curve; as a rule, active = well fitted inhibition curve with a large enough effect; inconclusive = small, poorly fitted or top-dose-only effect, or another doubt; inactive = no such curve, though single readings can be large or run the other way.

SMILES	Shiga toxin inh	NS1 inh	Cycloheximide cs	Pf growth 48h	Pf growth 96h
CCC(C)c1ccc(NC(=O)CC(C)=O)cc1 (centres undefined)	13.9	0.0%	20.6*	/	8.1%
COc1ccccc1CNC(=O)CSc1nnc2c(n1)[nH]c1ccc(F)cc12	-6.9	-11.5%	0.4	1.1%	?
CCn1cc(/C=N/NC(=O)c2cc3c(ccc4ccccc43)o2)c2ccccc21	-24.7	19.2%	10.5	2.4%	5.5%
Cc1cccc(NC(=O)NCCN2C(=O)C3C4C=CC(C4)C3C2=O)c1 (centres undefined)	40.8	-7.1%	16.6	/	11.7µM*
O=C(c1ccc(Cl)nc1)N1CCC(Cc2ccccc2)CC1	-7.8	-33.7%	-3.9	17.4%	?
CC(=O)N1CCN(S(=O)(=O)c2cccc(C(=O)Nc3ccc(F)c(F)c3)c2)CC1	-4.5	-41.6%	-2.4	1.3%	0.0%
CCc1ccc(NC(=S)Nc2cc(OC)c(NC(=O)C(C)C)cc2OC)cc1	16.4	-3.0%	22.5*	0.0%	?
CCOC(=O)N/N=C\c1ccc(OC/C=C/c2ccccc2)c(OC)c1	22.5	-21.1%	11.9	1.85µM*	50.3%
Cc1cc(C)cc(C(=O)NCC(=O)OCC(=O)Nc2ccc(C)cc2Br)c1	11.1	/	8.8	21.8%	38.4%
COc1ccc(NC(=O)c2cc(S(=O)(=O)N3CCc4ccccc43)cn2C)c(OC)c1	-1.9	3.7%	-2.1	?	0.1%
Cc1nnc(SCc2nc(N)nc(Nc3ccccc3)n2)s1	68.9*	26.7%	38.2*	53.6%	14.0%
CCCCNC(=O)C1Cc2cc(S(=O)(=O)N3CCCCC3)ccc2N1C(C)=O (centres undefined)	-9.1	7.3%	-9.6	-0.5%	?
CCOC(=O)C1(CC2CCCCO2)CCN(Cc2nc3ccccc3nc2C)CC1 (centres undefined)	9.5	3.9%	-2.7	?	11.7µM*
CC(=O)OCC(NC(=O)C1CCCN1C(=O)OC(C)(C)C)C1OC(n2ccc(=O)[nH]c2=O)C(OC(C)=O)C1OC(C)=O (centres undefined)	-2.1	/	-1.3	/	/
Cn1c(NC(=O)CCC2CCCCC2)cc(=O)n(C)c1=O	113.2*	-53.9%	71.3*	/	?
O=C(NCC1CCCO1)c1cccc(Oc2ccc([N+](=O)[O-])cc2)c1 (centres undefined)	50.1*	-51.6%	23.8*	0.0%	?
COc1ccc(CCN(C)C2CCCN(C(=O)Cn3cccn3)C2)cc1OC (centres undefined)	-5.2	6.6%	-4.7	-5.9%	-7.5%
Cc1ccccc1CC1(CO)CCCN(C(=O)c2cc(Cl)ccc2F)C1 (centres undefined)	16.5	-37.0%	-4.7	1.9%	19.7%
CCOC(=O)c1[nH]c(C)c(C(=O)OCC(=O)N2CCc3ccccc32)c1C	24.5	-0.3%	1.1	/	?
CC1CCCCN1Cc1c(O)ccc2c(=O)c(-c3ccc(Br)cc3)coc12 (centres undefined)	22.8	-2.8%	8.8	7.38µM*	5.86µM*
O=Cc1c(NCc2ccco2)nc2ccccn2c1=O	23.9	-2.6%	16.4*	41.2%	5.0%
CC(C)(C)NC(=S)NNC(=O)c1cccc(Br)c1	74.3*	/	40.4*	169.3%	-7.1%
CN(C)/C=C/C(=O)c1ccc(OCCN(C)c2ccccn2)cc1	-2.9	-60.5%	-2.8	12.4%[0.00184 µM]	-17.8%
O=S(=O)(Nc1cccc(-c2nc3cccnc3s2)c1)c1ccc2c(c1)OCCO2	32.9	-32.1%	-1.9	1.7%	17.4%
CCc1nc(SCc2ccccc2)n[nH]1	58.2*	-14.9%	25.0*	42.1%	11.8%
SMILES	Shiga toxin inh	NS1 inh	Cycloheximide cs	Pf growth 48h	Pf growth 96h
Cn1c(CNC(=O)Nc2cccc(Cl)c2)nnc1SCc1ccccc1	-21.1	-65.9%	-2.3	?	13.1µM*
COc1ccc(NC(=O)c2oc3ccccc3c2NC(=O)c2ccco2)c(OC)c1	16.3	-4.1%	10.7*	?	?
COc1ccc(NC(=S)NC(=O)/C=C/c2ccco2)cc1	100.8*	/	43.3*	48.2%	88.8%
CCOC(=O)c1c(C)[nH]c(C(=O)OC(C)C(=O)NCc2ccccc2)c1C (centres undefined)	/	/	/	-18.1%	62.0%
O=c1[nH]c(SCc2ccc(Cl)cc2)nc2[nH]ncc12	26.6	/	19.2*	?	?
CNS(=O)(=O)c1cccc(C(=O)OCc2csc(-c3ccccc3)n2)c1	62.5*	7.0%	32.8*	30.7%	41.2%
c1ccc(-n2nnnc2SCc2cn3cccnc3n2)cc1	-3.9	6.7%	2.5	-10.2%	?
C=CCN1CC(=O)N2C(C)c3[nH]c4ccccc4c3C[C@H]2C1=O (some centres undefined)	-6.9	3.7%	-3.9	15.4%	0.4%
COc1cc(C2C(C#N)=C(N)Oc3c2c(-c2ccccc2)nn3-c2ccccc2)cc(OC)c1OC (centres undefined)	-15.9	?	-1.5	-11.5%	?
CC(NC(=O)c1c(O)c2ccccc2n(C)c1=O)c1ccccc1 (centres undefined)	35.4	15.6%	6.0	2.6%	?
N#CCC(CNc1ncc(C(F)(F)F)cc1Cl)OC(=O)c1cccc([N+](=O)[O-])c1 (centres undefined)	-0.4	-2.7%	-0.8	13.1µM*	4.65µM*
C=C(C)C(=O)N1CC2(CC(c3cccc(NC(=O)COc4ccc(Cl)cc4)c3)=NO2)C[C@@H]1C(N)=O (some centres undefined)	-1.6	-11.4%	-7.4	?	?
Cc1onc(-c2ccccc2Cl)c1C(=O)Nc1cccc(S(=O)(=O)NC2=NCCC2)c1	/	/	/	?	7.0%
CCOC(=O)c1[nH]c2c(c1-c1ccc(OC)cc1)C(=O)CC(c1ccc(OC)c(OC)c1)C2 (centres undefined)	10.6	-11.7%	-1.3	?	8.28µM*
CCc1ccc(Nc2n[n+](-c3ccccc3)c(-c3ccc(OC)c(Br)c3)s2)cc1	33.1*	10.4%	25.5*	0.9%	4.65µM*
O=[N+]([O-])c1nn(-c2ccc3c(c2)OCCO3)n(O)c1=NC1CCN(Cc2ccccc2)CC1	8.7	/	3.3	31.9%	?
O=C(CCC(=O)OCCCC(F)(F)C(F)(F)F)Nc1ccc(Cl)cc1Cl	15.8	-8.2%	-0.6	/	23.5%
COc1ccc(NC(=S)Nc2ccc(Oc3ccccc3)cc2)cc1	16.2	0.5%	1.6	-24.5%	?
COc1cc(NC(=S)NC(C)=O)ccc1NC(=O)C(C)C	61.2*	-46.0%	25.1*	44.7%	32.3%
CNC(=O)c1cc(C(=O)c2ccc(C(F)(F)F)cc2F)c[nH]1	21.2	/	18.7*	242.6%	117.1%
Nc1nc(CN2CCN(C(c3ccccc3)c3ccccc3)CC2)nc(Nc2ccccc2)n1	-0.3	9.6%	-0.8	8.28µM*	4.65µM*
COc1ccc(OC)c(NC(=O)c2cc(S(=O)(=O)N3CCCC3)cn2C)c1	7.7	7.9%	1.1	-14.9%	37.6%
